Hit rate of the full screen: of about 16,000 compounds, about 960 (6%) were called active.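 The calls were made as follows: active = compound fluorescence over control fluorescence at most 0.8, a quencher, or at least a set upper limit, an enhancer; inactive = ratio between 0.8 and the set upper limit.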 Many of the other results were omitted from the sample, so actives are more common in it than they were.
Test: Cy5 fluorescence quenchers or enhancers, artefact control for HCV NS3 helicase inhibitor project, biochemical, ChemBridge library, Cy5 readout (AID 720488)
Conditions: Cy5-dT15 DNA with NS3h, at 100 µM, actives lie on both sides, signal over control mean, under 1 quenches

Fluorescence interference ratio, active:
C=CC[n+]1c(-c2ccc(OC)cc2)csc1Nc1cccc(C)c1C 1.2
CCN(CC)c1ccc(/C=C2\C(=O)NC(=O)N(C)C2=O)cc1 1.29
COc1ccc(NC(=O)c2cccc(Cl)c2Cl)cc1OC 0.784
CCc1ccc2oc(-c3ccc(NC(=O)c4ccccc4[N+](=O)[O-])cc3)nc2c1 0.659
CN(C)/C=C(/Cl)C=C1C(=O)c2ccccc2C1=O 0.757
CC(=O)c1cccc(N2C(=O)C3C4C=CC(C5CC45)C3C2=O)c1 (stereo not given) 0.66
O=C(Nc1cc([N+](=O)[O-])ccc1O)c1ccc(C(=O)Nc2cc([N+](=O)[O-])ccc2O)cc1 1.24
CS(=O)(=O)N1CCN(C(=O)Cc2ccccc2)CC1 0.765
COc1ccc(N2C(=O)C=CC2=O)c([N+](=O)[O-])c1 0.622
N#Cc1c(N)nc2sc(C(=O)Nc3ccccc3)c(N)c2c1-c1ccco1 1.21
CCOc1ccccc1NC(=O)/C=C/c1ccc(Cl)cc1 1.34
CSc1ccccc1NC(=O)CSc1nc2ccccc2o1 0.737
O=C1c2ccccc2C(=O)c2c1cccc2N1CCN(CCO)CC1 1.22
CCOC(=O)c1c(-c2ccc(C)cc2C)csc1NC(=S)NC(=O)c1ccccc1 1.21
CCOCCOCCC(C(=O)O)P(=O)(c1ccccc1)c1ccccc1 (stereo not given) 0.631
CC(C)COc1ccc(C(=O)Nc2cc([N+](=O)[O-])ccc2Cl)cc1 0.656
COc1ccc(Br)cc1/C=C1/SC(=S)N(c2cccc(C(F)(F)F)c2)C1=O 0.773
COc1cc(NC(=O)c2cnn3c2NC(c2cccs2)CC3C(F)(F)F)c(OC)cc1Cl (stereo not given) 0.659

Fluorescence interference ratio, inactive:
Cc1c(N2C(=O)S/C(=C\c3ccc(N(C)C)cc3)C2=O)c(=O)n(-c2ccccc2)n1C 1.02
CCN1C(=O)C(=Cc2ccc(O)cc2)C(=O)NC1=S 1.02
Oc1cccc(Nc2nc(-c3ccc(Br)cc3)cs2)c1 0.941
O=C(/C=C/c1ccccc1)NC(=S)Nc1ccc([N+](=O)[O-])cc1 1.02
CCC(C)c1ccc(NC(=O)c2ccc([N+](=O)[O-])cc2)cc1 (stereo not given) 1.06
CCC(=O)NC(N)=Nc1nc(C)c2cc(C)cc(C)c2n1 1.11
O=S(=O)(c1ccc(Br)c2ccccc12)N1CCOCC1 0.956
CC(C)N1C(=O)/C(=C/c2ccc(O)cc2)SC1=S 0.867
C=CCOC(=O)C1=C(C)NC(C)=C(C(=O)OCC=C)C1c1cccs1 0.9
CCOc1ccc(C(=O)Nc2ccc(Cl)c(-c3nc4ncccc4o3)c2)cc1Cl 1.17
Cc1ccc(S(=O)(=O)N2CCN(Cc3ccc(F)cc3)CC2)cc1 0.977
O=C(CSc1nnc(-c2ccc(Br)cc2)o1)OCc1ccccc1 0.95
Cc1ccc(NC(=O)c2ccc(NC(=O)c3ccc(Cl)cc3Cl)cc2)cc1 0.959
NC(=NS(=O)(=O)c1ccccc1)c1ccc(Cl)cc1 1.06
COc1cc(NC(=O)c2ccc(Br)cc2)cc([N+](=O)[O-])c1 0.953
CCNC(=O)NC1C(NC(=O)NCC)N(C)C(=O)N1C (stereo not given) 0.995
COc1cc(/C=C2/SC(=S)NC2=O)ccc1OCCOCCOc1ccc(C)cc1 0.925
Cc1cc(Br)cc(C)c1NC(=O)c1cc2ccccc2o1 0.937
CCOC(=O)C(C#N)C(=S)Nc1ccccc1 (stereo not given) 1.02
CCOc1ccc(C(=O)Nc2ccncc2)cc1 0.969
CS(=O)(=O)N(CC(=O)N1CCOCC1)c1ccccc1Cl 0.989
NS(=O)(=O)c1ccc(CNC(=O)c2ccc(Cl)cc2[N+](=O)[O-])cc1 0.985
Cc1cccc(NC(=O)COc2ccc3ccccc3c2)c1C 1.12
CCC(=O)Nc1ccc(-c2nc3ccccc3o2)cc1 0.946
COc1ccccc1C(=O)N=Nc1c(O)n(C)c2ccccc12 1.03
CP(=O)(c1ccc(C(N)=O)cc1)c1ccc(C(N)=O)cc1 1.06
O=C(/C=C/c1ccc(F)cc1)Nc1cccc(Cl)c1Cl 1.01
Cc1cc(OCC(=O)Nc2c(C)cccc2C)ccc1Cl 0.96
O=C1/C(=C\c2cccc(C(F)(F)F)c2)SC(=S)N1c1ccccc1 1.08
COc1ccccc1CN1CCN(C(=O)c2ccc([N+](=O)[O-])cc2)CC1 1.03
CN(C)c1ccc(/C=C2/SC(=S)N(c3ccc(F)cc3)C2=O)cc1 1.06
CC1=C(C(=O)OC(C)C)C(c2ccc(Cl)c(Cl)c2)N2C(=O)CCSC2=N1 (stereo not given) 0.92
CS(=O)(=O)N(CC(=O)Nc1ccc(I)cc1)c1cccc(Cl)c1 0.92
Cc1ccc(OCC(=O)Nc2cc([N+](=O)[O-])ccc2Cl)cc1 1.03
COC(=O)c1cc(NC(=O)COc2ccc([N+](=O)[O-])cc2)cc(C(=O)OC)c1 1.05
Cc1ccccc1CC1S/C(=N/N=C\c2ccc(N(C)C)cc2)NC1=O (stereo not given) 0.981
CCCCOCP(=O)(c1ccccc1)c1ccccc1 1.1
Cc1cc(C(N)=O)c(-c2ccccc2)o1 1.04
CC(=O)COc1ccc2c(-c3ccccc3)cc(=O)oc2c1 0.969
O=C(/C=C/c1cc2c(cc1Br)OCO2)c1ccc(Cl)cc1 1.06
O=C(CCN1C(=O)/C(=C/c2ccccc2)SC1=S)Nc1cccc(Cl)c1 1.04
O=C(COC(=O)C1CCCN1C(=O)OCc1ccccc1)c1ccc(-c2ccccc2)cc1 (stereo not given) 1.04
O=C(c1ccc(Cl)cc1)N1N=C(c2ccc(F)cc2)CC1(O)C(F)(F)F (stereo not given) 0.933
CCOC(=O)c1ccc(NC(=O)C(=O)NCc2ccc(C)cc2)cc1 1
COc1cc(CN2CCN(Cc3cccc(F)c3)CC2)cc(OC)c1OC 1.09
COc1cc(/C=C2/C(=O)NC(=O)N(c3ccc(C)cc3)C2=O)ccc1OCCOc1ccc([N+](=O)[O-])cc1 0.823
N#Cc1c(SCC(=O)c2ccc(Cl)cc2)nc2c(c1-c1ccco1)CCCC2 0.953
CCOC(=O)c1[nH]c(=O)[nH]c1CSc1nccn1C 1.03
Cc1cc(C)c(NC(=O)C(=O)NCC(C)O)c(C)c1 (stereo not given) 1.01
COc1ccc(CCNc2cc(N3CCOCC3)ccc2[N+](=O)[O-])cc1OC 0.856
CCN(CC)c1ccc(N2C(=O)/C(=C/c3ccc4c(c3)OCO4)SC2=S)cc1 1.12
Cc1cc(C)cc(N2C(=O)NC(=O)/C(=C\c3ccc(F)cc3)C2=O)c1 1.02
O=C(NCc1cccs1)c1cc2n(n1)C(C(F)(F)F)CC(c1ccc(Cl)c(Cl)c1)N2 (stereo not given) 1.05
Cc1cccc(NC(=O)/C=C/c2ccc(F)cc2)c1 0.934
Cc1cccc(N=C2NC(=O)CS2)c1C 1
O=C1C2C3C=CC(C3)C2C(=O)N1/N=C\c1cccc(I)c1 (stereo not given) 0.959
O=C1OC(c2ccc(F)cc2)=N/C1=C\c1ccc2c(c1)OCO2 1.09
CCOC(=O)C1CCN(C(=O)Nc2ccc(Cl)cc2)CC1 1.01
CCCCOC(=O)CCN1C(=O)/C(=C/c2ccc3c(c2)OCO3)SC1=S 0.998
CCOc1ccc(-n2c(O)c(C=C3C=CC=N3)c(=O)[nH]c2=O)cc1 0.942
NCCCCNc1ccc([N+](=O)[O-])cc1 0.959
O=C(Nc1ccc([N+](=O)[O-])cc1)C1CC(=O)N(c2ccc(Cl)cc2)C1 (stereo not given) 0.885
COc1ccc(C(=O)COc2cc3c(C(=O)OC(C)C)c(C)oc3cc2Br)cc1 1
O=C(NC(NC(=O)C(c1ccccc1)c1ccccc1)c1ccc(F)cc1)C(c1ccccc1)c1ccccc1 1.07
Cc1ccc(OCC(=O)NC(C)C)cc1 1.11
CC(=O)Nc1ccc(NC(=S)NC(=O)/C=C/c2ccccc2)cc1 1.07
O=C(NC(=S)Nc1ccc2oc(-c3cccnc3)nc2c1)c1ccc(Cl)cc1 0.998
C=CCc1ccccc1OCCn1cc(/C=C2/SC(=S)N(CC)C2=O)c2ccccc21 1.05
O=C(O)CC1S/C(=N\N=C/c2ccccc2O)N(c2ccc(O)cc2)C1=O (stereo not given) 1.05
CC(=O)CC(=O)Nc1ccc2c(c1)OCCO2 1.13
O=C(NCCCN1CCOCC1)C(=O)Nc1ccc(F)cc1 1.06
O=C(CSc1nc2ccccc2o1)Nc1ccc2c(c1)OCO2 0.937
O=C(Nc1ccc(Cl)c(Cl)c1)Nc1nnc(-c2ccc(Br)cc2)s1 1.03
COc1ccc(C(=O)Nc2ccccc2)cc1NC(=O)C(C)Oc1ccccc1 (stereo not given) 0.898
O=C1NC(=Nc2cccc(O)c2)S/C1=C\c1cccc(O)c1 0.898
COc1ccc(C2=CC=C(c3ccc(OC)cc3)C2)cc1 0.865
CCOC(=O)c1sc(NC(=O)COc2ccc(C)cc2C)c(C(=O)OCC)c1C 0.985

— PubChem BioAssay AID720488 (Milwaukee Institute for Drug Discovery, 2013)
